Pf growth 48h – P. falciparum growth inhibition at 48 hours (one generation); Potency, µM (top dose mostly 28.7 µM), for inactives: at the highest dose activity change, negative = inhibition, actives largely listed as inhibitors; 310,000 compounds, 5.9% hits; AID 504832; P. falciparum luciferase growth in erythrocytes, 48 h; further: potency means the concentration at half of the fitted maximal effect; on the % scale 0 is the no-effect control and ±100 the full control effect
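Here the parasites carry a stable luciferase gene and grow inside erythrocytes in Albumax-based RPMI medium with compound for one erythrocytic cycle. Activity is scored as loss of luminescent signal.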
Pf growth 96h – P. falciparum growth inhibition at 96 hour, primary screen for plastid delayed-death inhibitors | P. falciparum luciferase reporter growth, 96 h | 320,000 compounds, 6.9% hits | Potency, µM (titrated, usually from 28.7 µM), for inactives: top-dose activity change, negative = inhibition, hits mostly inhibitors; further: potency means the concentration at half of the fitted maximal effect; on the % scale 0 is the no-effect control and ±100 the full control effect
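P. falciparum expressing integrated firefly luciferase grown in erythrocytes (2% hematocrit, 0.05% parasitemia final) with compounds for 96 hours at 37 C, 5% CO2. Growth inhibition read as loss of luminescence after adding luciferase detection reagent.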
Marburg entry inh – blocks Marburg virus binding to or entry into cells. Marburg virus pseudotyped entry inhibition, cell reporter. Potency, µM (highest dose often 37.8 µM), for the others: at the top dose activity change, negative = inhibition, most hits filed as inhibitors. 300,000 compounds, 1.8% hits. AID 540276; calls by dose curve; tested in HEK293 cells; further: potency means the concentration at half of the fitted maximal effect; on the % scale 0 is the no-effect control and ±100 the full control effect
Cycloheximide cs – counter-screen for Shiga toxin inhibitors: cycloheximide protein synthesis inhibition. cell reporter, cycloheximide protein synthesis inhibition counterscreen. max response, %. 300,000 compounds, 12% hits. AID 2314; in the data active means max response mostly above about 13%, no sharp cut-off; inactive means mostly below about 14%; further: read at 38.3 µM for the half of the compounds with a filed dose; 0% is about no effect
Shiga toxin inh – Shiga toxin inhibition. Vero cells, Shiga toxin protein synthesis inhibition reporter. inhibition, % at 38.7 µM. 290,000 compounds, 9.2% hits; in the data active means inhibition mostly above about 28%, no sharp cut-off; inactive means mostly below about 43%; further: 0% is about no effect
Lassa entry inh – inhibitors of Lassa virus binding or cell entry | Lassa virus pseudotype entry inhibition, cell reporter | Potency, µM (highest dose often 37.9 µM), inactives show at the top dose activity change, negative = inhibition, hits mostly inhibitors | 300,000 compounds, 1.2% hits | AID 540256; calls by dose curve; tested in HEK293 cells; further: potency means the concentration at half of the fitted maximal effect; on the % scale 0 is the no-effect control and ±100 the full control effect; nearly all actives have a fitted effect of over 50% in size
The depositor's hits bear a star; u = inconclusive; x = no result given; + = active, no number; ! = not active in a repeat; [ ] = dose if it differs, or a comment. This is a sample that favours compounds with a hit; in the whole collection about 19% have one here. Unless noted, the call rests on the fitted dose curve; in most records, active means well fitted inhibition curve with a large enough effect; inconclusive means small, poorly fitted or top-dose-only effect, or another doubt; inactive means no such curve, though single readings can be large or run the other way.

SMILES | Pf growth 48h | Pf growth 96h | Marburg entry inh | Cycloheximide cs | Shiga toxin inh | Lassa entry inh
CC(=O)c1ccccc1OC(=O)c1ccc([N+](=O)[O-])o1 | 45% | 52% | 31% | 1 | 27 | 3%
COc1nc(NCCc2ccc(OC)c(OC)c2)nc(OC)n1 | -9% | x | -2%[46.1 µM] | 1 | -7 | 2%
COc1cccc(C(=O)Oc2c(CN3CCOCC3)cc(Cl)c3cccnc23)c1 | 4.7µM* | x | 8.2µM* | 28 | -6 | u
O=C(Oc1ccc(Cl)cc1)N1CCCCC1 | 31% | -4% | u | 35* | 49* | u
C/C(=N\NC(=O)CSCc1ccc([N+](=O)[O-])cc1)c1ccccc1 | 16% | 42% | x | 6 | 14 | x
CCOC(=O)c1c(NC(=O)COc2cccc3c2CCN(C)C3=O)sc2c1CCC2 | u | 13µM* | u | -3 | 6 | u
CCOC(=O)CCN1C(=O)[C@H]2[C@H]3[C@H](O)[C@H](O)C/C(=N\NC(=O)OCc4ccccc4)[C@@H]3CC[C@H]2C1=O | x | x | 29%[14.2 µM] | x | x | x
Cc1ccc(-c2cc(-c3ccccc3)no2)c(O)c1 | u | u | u | 43* | 0 | 5µM*
Cc1cc(C)n(C(=O)c2cc3sccc3[nH]2)n1 | 39% | -20% | 9% | 30* | 64* | 0%
COc1cccc(OCc2cc(C(=O)N3CCN(C4CCCCC4)C(=O)C3)no2)c1 | -14% | 12% | -28%[46.1 µM] | 9 | 15 | -18%[46.1 µM]
COc1ccc(/C=C2\N=C(c3ccc(C)cc3)OC2=O)cc1 | 29% | 322% | 11% | 1 | x | 18%
O=[N+]([O-])c1ccccc1/C=N/Nc1nccnc1Cl | 92% | 237% | u | 50* | 124* | u
Brc1ccc(N=Nc2ccc3ccccc3n2)cc1 | 0.33µM* | u | u | 36* | 54* | 1.1µM*
O=S(=O)(NCc1ccccc1)c1ccc(Cl)cc1 | x | u | -18% | -3 | 3 | -18%
Cc1ccc(/C=C/C(=O)Nc2ccc(O)c3c(=O)cc(-c4ccccc4Cl)oc23)cc1 | u | 10µM* | x | 7 | 4 | x
Oc1ccc(Br)cc1/C=N/Nc1ncc(-c2ccccc2)cn1 | u | u | -33% | -3 | -17 | -25%
CCCC(c1nnnn1Cc1ccc(OC)cc1)N1CCN(c2ccccc2OC)CC1 (configuration not stated) | 10µM* | x | u | -4 | 9 | u
COc1ccc(OC)c(CCNC(=O)CCc2cn(C)c3ccccc23)c1 | -3% | 1% | -15%[46.1 µM] | -2 | -4 | 8%[46.1 µM]
O=C1c2cccnc2C(=O)N1c1ccccc1-c1ccccc1 | x | x | u | -3 | 5 | 18%
COCCCn1c(SCC(=O)Nc2ccc(C)cc2)nc2ccccc2c1=O | 25% | 25% | -14%[46.1 µM] | 13 | 56* | 0%
COc1ccc(C(=O)N/N=C/c2cc3ccccc3[nH]c2=S)cc1 | x | 13µM* | -20% | 3 | 11 | -17%
CCCCN1C(=O)NC(NC(C)=O)(C(F)(F)F)C1=O (configuration not stated) | 4% | -11% | 29%[46.1 µM] | 1 | -4 | -2%
CC(=O)Nc1ccc(NC(=O)C(=O)NCC(c2ccco2)N2CCc3ccccc3C2)cc1 (configuration not stated) | u | u | u | x | x | -30%
CCCCCN=C(N)N/N=C/c1c[nH]c2ccc(OC)cc12 | 3µM* | 3µM* | x | x | x | x
CCNc1nc(NCC)nc(N(C#N)CCOc2ccccc2)n1 | u | 5.2µM* | 3% | 13 | 4 | -16%
SMILES | Pf growth 48h | Pf growth 96h | Marburg entry inh | Cycloheximide cs | Shiga toxin inh | Lassa entry inh
COCCNC(=O)C(c1ccc(C)o1)N(Cc1ccc(OC)cc1)C(=O)Cn1nnc2ccccc21 (configuration not stated) | x | u | 11% | 0 | -15 | 0%
C=CCn1c(COc2cccc(C)c2)nnc1SCn1nnc2ccccc2c1=O | -4% | -16% | 12% | 14* | 29 | 19%
COC(=O)c1ccc(C#Cc2ccccc2)o1 | 49% | 20% | u | 56* | 31 | 10%[46.1 µM]
COc1ccc(-n2c(SCC(=O)N3CCOCC3)nc(O)c(Cc3ccccc3)c2=O)cc1 | x | x | 5% | -4 | -4 | 12%
O=C(NNc1ncc(C(F)(F)F)cc1Cl)c1ccc(Cl)c(Cl)c1 | u | u | 21%[46.1 µM] | -2 | 10 | -5%[46.1 µM]
NC(=O)C1CC(=O)N(c2ccc(OCc3ccc(Cl)cc3Cl)cc2)C1 (configuration not stated) | 19% | -15% | x | 26* | 58 | x
COc1ccc(CN2CCCCCC2)cc1 | u | u | -3% | -1 | -11 | 18%
COc1ccc(C(=O)CSc2nc(-c3ccccn3)nc(C)c2Cl)cc1 | u | u | u | -2 | -7 | u
CCOP(=O)(OCC)c1nc(-c2cccc3ccccc23)oc1NCCc1ccc(OC)cc1 | 15µM* | u | u | -1 | -18 | u
COc1cccc(NC(=S)N2CCCC2)c1 | 28% | u | u | 8 | -42 | u
COCc1ccc(CN2CCc3c([nH]c4ccccc34)C2CC(C)C)o1 (configuration not stated) | u | 6.6µM* | u | 1 | 8 | u
O=C1CCCCC1(O)Cc1ccc2c(c1)OCO2 (configuration not stated) | x | x | 4%[46.1 µM] | x | x | 28%[46.1 µM]
COc1cccc(Oc2ccc(C(F)(F)F)cc2NC(=O)CCc2nc3ccccc3c(=O)[nH]2)c1 | 5.9µM* | 1.7µM* | u | 43* | 55* | -24%
Cn1cnc2cc(NCc3cccs3)ccc21 | 52% | 10µM* | u | 24* | 65* | x
COc1cc2[nH]c(-c3ccc(C)cc3)cc(=O)c2cc1OC | -26% | u | 29% | 29* | +! | 6%
O=C(NNC(=O)c1ccco1)c1csc(N2CCOCC2)n1 | 13% | 16% | 23% | x | x | 1%
CCN(Cc1cccc(OC)c1)CC1CCCN(CCc2cccc(OC)c2)C1 (configuration not stated) | u | u | x | -3 | -10 | x
Cc1c(N=C2N=C(NC(=O)c3ccc(F)cc3)c3ccccc32)c(=O)n(-c2ccccc2)n1C | 7.4µM* | 9%[5.75 µM] | u | -1 | -2 | 10%
C=CCNC(=O)c1c(N)n(CCN2CCOCC2)c2nc3ccccc3nc12 | -15% | 40% | -10% | -3 | 46 | 28%
CCN1C(=O)C(CC(=O)Nc2ccccc2)S/C1=N\c1ccccn1 (configuration not stated) | 43% | 22% | -14%[46.1 µM] | -5 | -11 | 13%[46.1 µM]
CCOC(=O)c1ccc(NC(=O)C2CCN(S(=O)(=O)c3c(C)nn(C)c3C)CC2)cc1 | -26% | u | x | -2 | -2 | x
Cc1ccc(NC(=O)c2cc(-c3ccccc3)nn2-c2ccccc2)c(Br)c1 | u | 12µM* | u | -1 | 8 | u
CC(=O)c1ccc(N2CCN(c3ccc(S(=O)(=O)NCCCN(C)C)cc3[N+](=O)[O-])CC2)cc1 | u | 13µM* | x | 0 | 20 | x
Cc1ccc(SCC(=O)OCC(=O)NCCc2ccccc2)cc1C | 9% | 4% | x | x | x | x
